Screening results: PubChem, National Center for Advancing Translational Sciences (NCATS)
IL-1B inflam inh – inflammasome signaling inhibition, IL-1 beta readout | activity change, % at 57.5 µM | THP-1 LPS/ATP IL-1B secretion, AlphaLISA, 16 h; active compounds read low | 360,000 tested, 4.7% active; in the data active = activity change below about -50%; inconclusive = mostly about -30% to -49%; note: % is set by controls: 0 for no effect and ±100 for the full control effect
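Secreted IL-1B measured by AlphaLISA bead assay after 16 h compound exposure of THP-1 cells; compounds (final up to 57.5 uM) added 1 h before LPS (250 ng/mL) and ATP (1.25 mM) stimulation; lower signal means less secretion.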
MCF10A rerep – DNA re-replication induction in MCF 10a cells; 350,000 tested, 2.9% active; Potency, µM (highest dose often 46.1 µM), inactives show at the highest dose activity, positive = re-replication, usual class: activators; MCF 10A DNA re-replication, Hoechst nuclear intensity, 48 h; AID 624296; note: potency is the fitted concentration of half-maximal effect; % of control where 0% means no effect; nearly all actives have a fitted effect of over 50% in size
Giardia kill – Giardia lamblia killing; Giardia lamblia trophozoite viability; activity change, % at 7.66 µM, hits read low; 340,000 tested, 0.15% active; in the data active = activity change below about -80%; inconclusive = between about -30% and that limit;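 note: parasites exposed to compound for two days anaerobically before the ATP read; % is set by controls: 0 for no effect and ±100 for the full control effect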
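Media and compound were dispensed first, then trophozoites at 100 cells/well; plates sat 48 hrs at 37 deg C without oxygen before ATP luminescence reagent was added and read after 15-30 min at room temperature.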
Vif-A3G inh – Vif-A3G binding inhibition; Potency, µM (doses to about 46.1 µM), for inactives: at the highest dose activity, negative = active, most hits filed as inhibitors; 410,000 tested, 0.076% active; AID 602310; HeLa A3G-eYFP + Vif (tagged APOBEC3G with the HIV-1 protein that degrades it), YFP fluorescence, overnight; Q9HC16; note: potency is the fitted concentration of half-maximal effect; % is set by controls: 0 for no effect and ±100 for the full control effect; nearly all actives have a fitted effect of over 60% in size
Target sequence (Q9HC16 whole entry, looked up): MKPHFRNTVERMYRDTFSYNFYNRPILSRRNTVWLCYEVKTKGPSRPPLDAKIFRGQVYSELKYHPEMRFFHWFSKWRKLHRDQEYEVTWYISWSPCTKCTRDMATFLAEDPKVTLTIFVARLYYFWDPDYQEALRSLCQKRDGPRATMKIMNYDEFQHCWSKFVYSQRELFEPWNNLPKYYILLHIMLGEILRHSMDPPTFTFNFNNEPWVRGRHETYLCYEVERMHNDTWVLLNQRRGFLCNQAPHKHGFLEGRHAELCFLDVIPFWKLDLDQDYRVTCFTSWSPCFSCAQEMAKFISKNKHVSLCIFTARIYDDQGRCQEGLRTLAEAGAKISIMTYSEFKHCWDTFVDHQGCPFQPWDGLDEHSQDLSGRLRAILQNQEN
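HeLa cells stably expressing Vif and C-terminally eYFP-tagged A3G, seeded overnight at 37 deg C, then exposed to compound by pintool overnight at 37 deg C. Rise in yellow fluorescence (Ex 488/Em 500-530, Acumen) marks blocked Vif-driven A3G degradation.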
SW480 rereplic – induces DNA re-replication in SW480 colon adenocarcinoma cells; SW480 DNA re-replication, Hoechst DNA content imaging, 48 h; Potency, µM (doses to about 46.1 µM), without a hit: top-dose re-replication activation, usual class: activators; 340,000 tested, 1.8% active; AID 624297; note: potency is the fitted concentration of half-maximal effect; % of control where 0% means no effect; nearly all actives have a fitted effect of over 55% in size
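SW480 cells exposed to compounds for 48 hr at 37 C, 5% CO2, then Hoechst-stained 40 min. Nuclear DNA content imaged by fluorescence scanning (405 nm excitation, 500-530 nm emission); re-replication scored as increased high-intensity nuclei.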
Vif-APOBEC3F blk – blocks the Vif interaction with APOBEC3F; Potency, µM (titrated, usually from 46.1 µM), for inactives: top-dose activity, negative = active; HeLa A3F-eYFP + Vif (tagged APOBEC3F with the HIV-1 protein that degrades it), YFP fluorescence increase; 390,000 tested, 0.2% active; AID 602313; note: potency is the fitted concentration of half-maximal effect; % of control where 0% means no effect; nearly all actives have a fitted effect of over 65% in size
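HeLa cells stably expressing Vif plus C-terminally eYFP-tagged A3F were seeded, incubated overnight at 37 deg C, dosed with compound, incubated overnight again at 37 deg C. Yellow fluorescence (Ex 488/Em 500-530) reported blocked Vif-mediated A3F-eYFP degradation.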
An asterisk follows results filed as active; ? = inconclusive; . = no result given; ! = not confirmed by another sample; [ ] = remark or other dose. Shown are actives, neighbours in structure and some others; about 6.9% of the full set was active somewhere. Unless noted, calls come from the whole dose curve; as a rule, active = well fitted curve in the direction sought with a large enough effect; inconclusive = small, poorly fitted or top-dose-only effect, or another doubt; inactive = no such curve, though single readings can be large; an effect the other way counts as inactive or inconclusive.

SMILES | IL-1B inflam inh | MCF10A rerep | Giardia kill | Vif-A3G inh | SW480 rereplic | Vif-APOBEC3F blk
CC(=O)N1CCN(c2ccc(NC(=O)c3ccccc3Cl)cc2)CC1 | 12 | 3% | -4 | -9% | 7% | -2%
COc1cc(-c2nnc(SCc3cc(=O)oc4cc(O)c(O)cc34)o2)cc(OC)c1OC | 72 | ? | -11 | -17% | 13% | -1%
CC(C)(C)OC(=O)NS(=O)(=O)Nc1ccccc1Br | . | . | 8 | -3% | . | .
CCOC(=O)c1c(NC(=O)c2ccc(N3C(=O)[C@@H]4[C@H](C3=O)[C@H]3C=C[C@@H]4C3)cc2)sc2c1CC(C)CC2 (some centres undefined) | -81* | 18% | 4 | -1% | 1% | 0%
C=CC[C@H](CC(=O)N(CCO)Cc1ccccc1)C(=O)N[C@@H](COC(=O)[C@@H](CC=C)CC(=O)OC(C)(C)C)Cc1c[nH]c2ccccc12 | ? | ? | 15 | -12% | 12% | 0%
N=c1c(S(=O)(=O)c2ccc(Br)cc2)cc2c(=O)n3ccccc3nc2n1CCN1CCOCC1 | -10 | 16µM* | -2 | 3% | ? | 17%
O=c1oc2ccccc2c(Nc2cccc(O)c2)c1[N+](=O)[O-] | ? | 18µM* | 7 | -24% | -4% | 3%
Nc1nccc(-c2ccc(-n3cnc4ccccc43)cc2)n1 | -61* | 3% | -4 | 2% | -9% | 11%
CC[C@]12c3[nH]c4cc(-c5ccco5)ccc4c3CCN1C(=O)[C@@H](CC(=O)NCC13CC4CC(CC(C4)C1)C3)C[C@@H]2C(=O)N1CCN(C(=O)c2ccco2)CC1 | -54* | ? | 8 | -12% | ? | 1%
O=C(Nc1ccccc1)OCCOc1ccc(Br)cc1 | -22 | 18µM* | -1 | -1% | 22% | 0%
CSc1ccccc1NC(=O)c1cc(-c2cccnc2)nc2ccc(Br)cc12 | ? | 16µM* | -2 | 2% | 3% | -6%
C=C1NN(Cc2ccc(OC)cc2)C(=O)N1c1ccccc1 | . | . | . | 6% | . | .
COc1ccc(-c2ccc3c(c2)C2CC3CCN2C(=O)C2CCCCC2)cc1 (centres undefined) | 30 | ? | 11 | -2% | ? | -4%
CCOc1ccc(-c2cnc(NCc3cccc4ccccc34)n2CCOC)cc1 | -95* | ? | -8 | 2% | ? | -1%
CCC(C)c1ccc(NC(=S)NCc2ccccc2OC)cc1 (centres undefined) | 22 | 18µM* | -11 | 1% | 11% | ?
COCc1cc(=O)[nH]c(SCCS(=O)(=O)c2ccc(C)cc2)n1 | -12 | -1% | 14 | 2% | -6% | 9%
COc1ccc(Cn2c(CCC(=O)NCc3ccc(Cl)cc3)nc3cccnc32)cc1 | . | . | . | -3% | . | 3%
COc1ccc(-c2nnc(NC(=O)c3ccc([N+](=O)[O-])o3)o2)c(OC)c1 | -19 | 8.2µM* | -100* | ? | 16µM* | ?
COc1cccc(C2=CC(c3ccccc3O)NC(C)(C)N2)c1 (centres undefined) | . | . | -8 | -12% | . | .
CC(=O)C1(O)Cc2c(O)c3c(c(O)c2C(OC2CC(N)C(O)C(C)O2)C1)C(=O)c1c(O)cccc1C3=O (centres undefined) | . | 2% | . | 1% | ? | .
CC(=O)c1sc(NC(=O)CCS(=O)(=O)c2ccc(C)cc2)nc1C | -107* | ? | 13 | ? | ? | 4%
CCOC(=O)[C@H]1[C@H]2COc3ccc(C)cc3[C@@H]2N2C(=O)c3cc(OC)c(OC)cc3NC(=O)[C@@]12C | -15 | -18% | ? | 2% | -10% | 6%
O=C(CCC(=O)OCC(=O)c1ccccc1)Nc1cccc2cccnc12 | 25 | 16µM* | -1 | 1% | 18µM* | 1%
O=S(=O)(Cc1ccccc1)C(CCCc1ccccc1)S(=O)(=O)Cc1ccccc1 | -5 | 2% | -16 | 2% | 6% | -1%
COc1cccc(N2CCN(C(=O)Cn3ncc4c3-c3ccccc3OC4)CC2)c1 | . | . | . | -2% | . | -6%
SMILES | IL-1B inflam inh | MCF10A rerep | Giardia kill | Vif-A3G inh | SW480 rereplic | Vif-APOBEC3F blk
O=C(NCCc1ccccc1)c1c(O)c2ccccc2[nH]c1=O | 10 | 13% | 7 | 2% | 4% | 0%
Cc1ccc2c(c1)C(=O)N1[C@H]3c4cc(Br)ccc4OC[C@@H]3[C@H](c3ccccc3)[C@]1(C)C(=O)N2 | -23 | 13µM* | -2 | -23% | 22% | -13%
O=c1c2ccccc2nc(-c2ccco2)n1Cc1ccccc1 | -11 | ? | 5 | -1% | 4% | 2%
Cc1ccc(NC(=O)CCCn2c(=O)c3cccn3c3cccnc32)c(C)c1 | . | . | . | 3% | . | -4%
CN(C)CCCN(C(=O)/C=C/c1cccs1)c1nc2c(F)cccc2s1 | -105* | 26µM* | -7 | -12% | ? | 1%
COc1cc(/C=N/NC(=O)Cc2cccs2)c([N+](=O)[O-])cc1OC | 5 | 10% | 6 | -2% | -3% | -1%
Cc1c(C(=O)N2CCC(n3nccc3NC(=O)C3CC3)CC2)[nH]c2ccc(Cl)cc12 | -13 | 11% | -7 | 0% | 13% | -5%
COc1cc(/C=c2\s/c(=C\C(=O)C(C)(C)C)[nH]c2=O)cc(OC)c1OC | 8 | 18µM* | -5 | -27% | 4.1µM* | -24%
Cc1cc(C)cc(N(CC(=O)NCCc2ccc(Cl)cc2)S(=O)(=O)c2c(C)noc2C)c1 | . | . | . | 3% | . | 0%
O=C(/C=C/c1ccc(Cl)cc1)N(Cc1ccccc1)C1CCS(=O)(=O)C1 (centres undefined) | -67* | 17% | 9 | -1% | -80% | -6%
O=C(COC(=O)c1cc(S(=O)(=O)N2CCCCC2)ccc1N1CCOCC1)c1ccc(Cl)cc1 | 0 | 1% | -10 | 2% | 6.5µM* | 0%
Cc1cc(O)c(C(=O)/C=C/c2ccccc2Br)c(=O)o1 | -77* | ? | -15 | -35% | ? | ?
Cc1ccc(-n2c(SCCC(C)C)nc3sc4c(c3c2=O)CC(C)(C)OC4)cc1 | . | . | . | -1% | . | 4%
NC(=O)C1CC2(NC(=O)NC2=O)c2cc(F)ccc2O1 (centres undefined) | . | 2% | . | . | 4% | .
O=C(NCC(c1cccs1)N1CCOCC1)c1ccc(Br)o1 (centres undefined) | 28 | ? | 4 | ? | 8.2µM* | -8%
Cc1ccc(CNC(C)c2ccccc2)s1 (centres undefined) | . | . | . | 0% | . | -1%
O=C1N[C@@H](Cc2c[nH]c3ccccc23)COC(=O)[C@@H](Cc2ccc(F)cc2)CC/C=C/C[C@@H]1CC(=O)N(CCO)Cc1ccccc1 | -60* | -5% | -7 | -2% | 26% | 1%
CCOc1c(Cl)cc(CNc2ccc(S(N)(=O)=O)cc2)cc1OC | 27 | -2% | 1 | -2% | 8% | -5%
C[C@H](CO)N1C[C@H](C)[C@@H](CN(C)C(=O)Nc2ccc(C(F)(F)F)cc2)Oc2c(NC(=O)Cc3ccccc3)cccc2C1=O | ? | -1% | 2 | -7% | -39%[9.22 µM] | 3%
O=C(NNC(=S)Nc1ccccc1)c1cc(-c2cccnc2)nc2ccccc12 | -7 | -2% | -7 | -1% | -2% | 6%
CCOC(=O)C1=CN(Cc2ccc(OC)cc2)C=C(C(=O)OCC)C1c1cccs1 | -64* | 18µM* | ? | -7% | ? | 11%
CCCCN(CCCC)c1ccc(/C=C2\C=Cc3ccccc32)cc1 | . | . | . | -43% | . | .
